Screening results: PubChem, National Center for Advancing Translational Sciences (NCATS)
In the library only some 3.8% were active in any assay of this set; here they are far more common.
ATXN viability: Viability Counterscreen for Primary qHTS for Inhibitors of ATXN expression; S2 cells (HEK-293 line with an ATXN2-luciferase reporter) viability, CellTiter-Fluor protease fluorescence, 24 h; Potency, µM (series often up to 56.7 µM), actives largely listed as cytotoxic; hit rate 0.49% among 400,000; note: nearly all actives have a fitted effect of over 40% in size
A549 viability: Nrf2 qHTS screen for inhibitors: counterscreen for cytotoxicity | Potency, µM (series often up to 46 µM), inactives show at the top dose activity change, negative = cytotoxicity, hits mostly inhibitors | A549 ARE-Fluc cells, CellTiter-Fluor viability, 18-24 h | AID 504648, 2011 | hit rate 0.16% among 390,000; note: % is set by controls: 0 for no effect and ±100 for the full control effect
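Cytotoxicity counterscreen: CellTiter-Fluor fluorescence was measured in A549 ARE_Fluc cells after 18-24 h of compound exposure in a concentration series. The subsequent BugLite luminescent read reports ARE-luciferase activity.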
TGFb inhibitor: qHTS for Inhibitors of TGF-b | HepG2 CAGA-GFP TGF-b/SMAD3 reporter, GFP fluorescence, 18 h; TGF-beta stimulated, 500 pg/mL final | Potency, µM (highest dose often 46.1 µM), for inactives: top-dose activity, negative = inhibition, most hits filed as inhibitors | hit rate 1.2% among 410,000 | AID 588855, 2011; note: % is set by controls: 0 for no effect and ±100 for the full control effect; nearly all actives have a fitted effect of over 65% in size
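Cell-based qHTS in HEPG2 carrying a CAGA-GFP Smad reporter; compounds added before 500 pg/mL final TGF-beta, 18 h incubation at 37 degrees C, GFP fluorescence quantified per cell by imaging cytometry.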
Nrf2 block: Nrf2 qHTS screen for inhibitors; A549 ARE-Fluc reporter, luciferase luminescence, 18-24 h; Potency, µM (titrated, usually from 46 µM), without a hit: top-dose activity change, negative = inhibition, actives largely listed as inhibitors; hit rate 2.1% among 360,000; AID 504444, 2011; note: % is set by controls: 0 for no effect and ±100 for the full control effect; nearly all actives have a fitted effect of over 60% in size
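A549 ARE_Fluc cells, 5000/well, 5% FBS OPTI-MEM; compounds in dose-response, 18-24 h at 37 °C/5% CO2; CellTiter-Fluor viability read (Ex 405/Em 525), then BugLite luciferase luminescence = Nrf2 activity.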
ATXN2 expr inh: Primary qHTS for Inhibitors of ATXN expression. HEK-293 ATXN2-luciferase reporter, luminescence, 24 h. Potency, µM (series often up to 57 µM), for the others: at the highest dose activity change, negative = inhibition, usual class: inhibitors. hit rate 0.72% among 360,000. AID 1745845, 2022; note: % is set by controls: 0 for no effect and ±100 for the full control effect; nearly all actives have a fitted effect of over 55% in size
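ATXN2-luciferase reporter cells (luciferase flanked by upstream and downstream ATXN2 gene portions) were treated 24 h at 37 °C with compounds at up to 57 uM. SteadyGlo luminescence gave expression; GF-AFC fluorescence gave viability.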
HepG2 viability: qHTS for Inhibitors of TGF-b: Cytotox Counterscreen | hit rate 0.76% among 410,000 | HepG2 CAGA-GFP viability, ATP luminescence, 18 h | Potency, µM (top dose mostly 46.1 µM), for inactives: at the top dose activity change, negative = cytotoxicity, most hits filed as cytotoxic
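HepG2 CAGA-GFP cells (1000/well, DMEM with 1% FBS) received compound, then TGF-beta at 500 pg/mL final, and were incubated 18 hours at 37 degrees C. Viability was read by CellTiter-Glo luminescence. Media-only wells were set as complete cell-killing and DMSO as no toxicity.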
* marks the source's active call; other numbers are inactive results; i = inactive; u = inconclusive; x = no result shown; [ ] = another dose, or the depositor's remark. Calls come from the whole dose curve; as a rule, active = well fitted curve in the direction sought with a large enough effect; inconclusive = small, poorly fitted or top-dose-only effect, or another doubt; inactive = no such curve, though single readings can be large; an effect the other way counts as inactive or inconclusive. Potency is the fitted concentration of half-maximal effect.

SMILES	ATXN viability	A549 viability	TGFb inhibitor	Nrf2 block	ATXN2 expr inh	HepG2 viability
COCCOC(=O)C1=C(C)N(c2ccccc2)C(=O)NC1c1cccc([N+](=O)[O-])c1 (centres undefined)	i	4.9%	-8.7%	10.0%	2.1%	-5.5%
COc1ccc(CCNCc2cc3ccc(C)cc3[nH]c2=O)cc1OC	i	-8.4%	-6.4%	-4.6%	-25.6%	-19.3%
CCn1c(SCc2nc(-c3ccccc3)no2)nnc1-c1cccs1	i	x	-0.7%	u	5.3%	1.6%
COCCN(C(=O)c1ccc(OC2CCN(S(=O)(=O)N(C)C)CC2)cc1)C(C)C	i	-0.2%	-20.6%	3.0%	x	-1.5%
Cc1ccc(CN2CCC(c3cc(-c4ccc(Cl)cc4)n[nH]3)CC2)cc1	u	-3.9%	15.8µM*	26.9%	20µM*	14.1µM*
O=c1[nH]c(CN2CCN(c3ccccn3)CC2)nc2c(Br)cc(Br)cc12	i	u	-6.1%	23.1µM*	u	1.9%
CSc1ccccc1C(=O)N(CC1CCCO1)c1c(N)n(Cc2ccccc2)c(=O)[nH]c1=O (centres undefined)	i	0.6%	0.8%	10.5%	-14.0%	-34.8%
Cc1cccc(C(=O)N2CCCC(Nc3ccc(C)c(C)c3)C2)n1 (centres undefined)	i	-11.4%	0.4%	6.6%	-3.1%	5.5%
C/C(=N\NC(=O)c1c(C)nc2ccccn12)c1ccco1	i	9.0%	0.0%	0.5%	-6.1%	1.1%
Cc1cc2ncn(/N=C/c3ccc([N+](=O)[O-])o3)c2cc1C	i	5.1%	2.51µM*	-25.0%	u	12.6µM*
O=C(Nc1ccc2[nH]c(=O)[nH]c2c1)c1ccc([N+](=O)[O-])o1	u	-1.3%	11.2µM*	18.3%	-6.3%	-30.3%
CCc1ccn2cc(-c3cc(-c4ccccc4)no3)nc2c1	u	-10.4%	u	u	x	10µM*
COc1ccc(N2C(=O)CS/C2=C\[N+](=O)[O-])cc1	i	x	-4.7%	u	-3.1%	-6.6%
CC1=C(CO)C(=O)O[C@@H]([C@@H](C)[C@H]2CC[C@H]3[C@@H]4C[C@H]5O[C@]56[C@@H](O)C=CC(=O)[C@]6(C)[C@@H]4CC[C@]23C)C1	x	x	x	x	3.06µM*	x
CCn1cc(CN2CCCC(C(=O)Nc3cccc(-c4cc5ccccc5[nH]4)c3)C2)c(C)n1 (centres undefined)	i	-17.7%	u	u	u	-28.5%
O=C(Nc1ccc(N2CCOCC2)c(Cl)c1)c1cc(F)c(F)cc1Cl	i	-2.1%	-3.8%	-7.4%	15.2%	-28.1%
CC(C)(C)OC(=O)C[C@@H]1C/C=C\C[C@H](CC(=O)N(CCO)Cc2ccccc2)C(=O)NCCOC1=O	i	1.7%	-11.5%	1.8%	-3.1%	-0.4%
Cc1ccc2nc(-c3ccc(NC(=O)CSc4ccccc4)cc3)[nH]c2c1	i	-19.8%	-17.6%	-11.4%	-0.7%	-63.0%
CCCCN(CCC(=O)O)c1ccc(/C=C/c2ccnc3ccccc23)cc1	x	x	u	x	x	5.62µM*
O=C1C(Cl)=C(NS(=O)(=O)c2ccc([N+](=O)[O-])cc2)C(=O)c2ccccc21	39.8µM*	u	u	u	17.8µM*	-190.9%
CCCN(CCC)CC(O)Cn1cc(/C=C/C(=O)c2ccc(C)cc2)c2ccccc21 (centres undefined)	u	u	u	u	u	8.91µM*
COc1cc2ncnc(NCc3ccccc3)c2cc1OC	i	-8.8%	-8.3%	u	-10.0%	4.6%
CCOc1ccc(NC(=O)Nc2cc(OCC(F)(F)F)cc(OCC(F)(F)F)c2)cc1	i	1.0%	-15.8%	u	-15.8%	-16.2%
O=C(OCC(=O)N1CCCc2ccccc21)c1cccc(S(=O)(=O)N2CCc3ccccc32)c1	i	11.4%	-3.6%	1.8%	-1.2%	13.0%
CCc1nnc(NC(=O)CSCc2cc(=O)n3ccsc3n2)s1	i	3.3%	2.3%	12.6%	6.0%	-2.7%
SMILES	ATXN viability	A549 viability	TGFb inhibitor	Nrf2 block	ATXN2 expr inh	HepG2 viability
O=C(Cc1ccccc1)N1CCN(c2ccc([N+](=O)[O-])cc2)CC1	u	-21.3%	-5.0%	25.9µM*	-13.6%	-25.1%
O=C(NNc1cc(Cl)ccc1Cl)C1CCC1	i	2.7%	0.3%	6.1%	10.2%	17.2%
CC(=O)N1N=C(c2cccc(NS(=O)(=O)c3ccc(C)cc3)c2)CC1c1ccco1 (centres undefined)	i	u	-14.8%	23.1µM*	13.4%	-5.0%
Cc1nn(-c2ccccc2)c(C)c1C(=O)OCC(=O)c1c(N)n(CC(C)C)c(=O)n(C)c1=O	i	u	u	5.8µM*	u	-3.5%
Cc1oc(C(C)(C)C)cc1C(=O)NCc1ccc2c(c1)OCO2	i	-11.7%	-28.7%	u	-14.5%	5.5%
O=S(=O)(NCCc1csc2nc(-c3ccc(F)cc3)nn12)c1ccc(Oc2ccccc2)cc1	x	-12.7%	0.0%	x	x	-48.8%
CC(C)c1ccc(C(O)P(=O)(OC2CCCCC2)OC2CCCCC2)cc1 (centres undefined)	31.6µM*	u	u	16.4µM*	x	-133.5%
CC(C)(C)C(=O)NCc1ccc(C(=O)CSc2nnc3n2CCCCC3)s1	i	x	0.5%	x	x	-2.2%
CN(Cc1ccccc1)C(=O)c1ccc([N+](=O)[O-])o1	i	-21.9%	u	-19.6%	x	20µM*
S=C(NCCc1ccccc1)NCc1cccc(Cl)c1	i	-1.7%	12.6µM*	-1.7%	1.1%	-44.2%
O=C(NCC1CCCO1)c1cccc2c1C(=O)c1ccc(N3CCC(Cc4ccccc4)CC3)cc1S2(=O)=O (centres undefined)	u	-8.0%	u	20.6µM*	u	1.6%
Cc1noc(C)c1COc1ccc(C(=O)N2CCN(c3cccc(Cl)c3)CC2)cc1	i	-4.9%	-2.7%	23.1µM*	-7.3%	-5.3%
Cc1ccc(NC(=O)c2ccc3c(=O)n4c(nc3c2)CCCCC4)cc1F	u	u	1.0%	18.4µM*	-27.9%	-12.1%
COc1ccccc1NC(=O)C1CCN(C(=O)c2sc3nc[nH]c(=O)c3c2C)CC1	x	-16.1%	-16.8%	x	x	-13.8%
COc1ccc(C(=O)Nc2ccc3oc(-c4cccnc4)nc3c2)cc1OC	i	-3.3%	-9.7%	13µM*	-23.7%	-3.3%
CN(C)c1ccc(/C=C/c2ccc3cc(N(C)C)ccc3n2)cc1	x	x	-7.1%	x	x	-43.7%
CN1CCN(c2ccc(NC(=O)c3ccc(-c4ccc(Cl)cc4)o3)cc2)CC1	x	u	u	-9.0%	u	15.8µM*
COc1ccc(/C=C(\NC(=O)c2ccccc2Cl)C(=O)NCCCC(=O)O)cc1	i	5.1%	4.9%	-9.3%	4.3%	10.7%
Cc1ccccc1OCC(=O)Nc1ccncc1	u	0.7%	-23.8%	u	-4.5%	-1.5%
Cc1cccc(-n2ncc(C(=O)NCc3ccco3)c2C2CCN(C(=O)OC(C)(C)C)CC2)c1	x	1.5%	u	-16.9%	x	-22.2%
